Assay results: PubChem BioAssay
Unmarked numbers belong to inactive results. For some assays here: Results with a measured potency or affinity are listed apart. The source made the active and inactive calls. Unless noted, how the calls were made is not given here.

Assays:
[1] = antimalarial activity against Dd2 strain (AID 2302;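 active means growth inhibition above 50% at the single 2 µM test dose, taken to imply half-maximal potency below 2 µM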;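 further: 0% = DMSO untreated growth and 100% = chloroquine plus artemisinin killed control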); settings: P. falciparum Dd2 in RBCs, LDH growth readout, 72 h; at 2 µM; stronger effect = higher value
[2] = HepG2 cytotoxicity, primary screen, cytotoxicity control for P. falciparum antimalarial project, cell-based, ATP luminescence (AID 2303;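 active means inhibition above 50%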;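 further: 0% = DMSO wells and 100% = digitonin-killed cells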); settings: HepG2 viability, 24-48 h, at 10 µM, stronger effect = higher value
[3] = target: L-lactate dehydrogenase (Plasmodium falciparum (isolate CDC / Honduras)) (UniProt Q27743); test: PfLDH activity inhibition – cell lysate, 3D7 strain, counter-screen for P. falciparum growth inhibition project (AID 2304);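 further: 0% = vehicle and 100% = reference inhibitor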; settings: P. falciparum 3D7 crude extract, LDH APAD/NBT absorbance; at 2 µM; stronger effect = higher value
[4] = inhibition of 3D7 malaria parasite growth – strain 3D7 (AID 2306);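 further: 0% = DMSO wells and 100% = chloroquine plus artemisinin control wells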; settings: P. falciparum 3D7 erythrocytic growth, LDH absorbance, 72 h; at 2 µM; stronger effect = higher value
[5] = target: Calcium-dependent protein kinase 1 (Plasmodium falciparum (isolate 3D7)) (UniProt P62344); test: PfCDPK1 kinase inhibitors, biochemical, TCAMS library (AID 1159585; cut-off not given, nearly all actives have IC50 up to about 0.98 µM;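 further: inhibitors leave more ATP so luminescence rises with inhibition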); settings: recombinant PfCDPK1, Kinase-Glo ATP depletion luminescence
[6] = target: Plasmodium falciparum protein kinase 6 (PK6, PF3D7_1337100) (UniProt Q8IDW1); test: PfPK6 kinase inhibitors, biochemical, TCAMS library (AID 1159586); settings: recombinant PfPK6, Kinase-Glo ATP depletion luminescence
[7] = target: Protein kinase 7 (PK7), Plasmodium falciparum 3D7 (PF3D7_0213400) (UniProt Q7YTF7); test: inhibition of Plasmodium PK7 catalytic activity – biochemical, TCAMS antimalarial set, Kinase-Glo luminescence (AID 1159587); settings: recombinant PfPK7, Kinase-Glo ATP depletion luminescence
[8] = target: Calcium-dependent protein kinase 4 (Plasmodium falciparum (isolate 3D7)) (UniProt Q8IBS5); test: PfCDPK4 kinase inhibitors, biochemical, TCAMS library (AID 1159588; cut-off not given, nearly all actives have IC50 up to about 0.91 µM); settings: recombinant PfCDPK4, Kinase-Glo ATP depletion luminescence
Calcium-dependent protein kinase 4 (Plasmodium falciparum (isolate 3D7)), sequence (Q8IBS5 whole entry, looked up): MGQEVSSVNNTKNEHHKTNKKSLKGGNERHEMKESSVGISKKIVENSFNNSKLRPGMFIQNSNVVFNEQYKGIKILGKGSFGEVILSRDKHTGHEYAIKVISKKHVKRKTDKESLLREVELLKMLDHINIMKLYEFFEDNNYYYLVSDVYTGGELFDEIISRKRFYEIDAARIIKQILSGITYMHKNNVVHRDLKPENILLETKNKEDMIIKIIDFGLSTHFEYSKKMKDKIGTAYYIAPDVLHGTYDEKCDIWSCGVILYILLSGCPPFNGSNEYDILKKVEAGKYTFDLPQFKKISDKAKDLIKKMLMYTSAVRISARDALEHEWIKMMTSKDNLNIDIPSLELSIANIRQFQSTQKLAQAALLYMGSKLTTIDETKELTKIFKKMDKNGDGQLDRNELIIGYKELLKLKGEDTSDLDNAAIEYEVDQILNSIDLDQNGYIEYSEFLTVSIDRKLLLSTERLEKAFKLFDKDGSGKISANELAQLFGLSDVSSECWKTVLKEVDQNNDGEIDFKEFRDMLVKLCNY

Protein kinase 7 (PK7), Plasmodium falciparum 3D7 (PF3D7_0213400), sequence (Q7YTF7 1-343): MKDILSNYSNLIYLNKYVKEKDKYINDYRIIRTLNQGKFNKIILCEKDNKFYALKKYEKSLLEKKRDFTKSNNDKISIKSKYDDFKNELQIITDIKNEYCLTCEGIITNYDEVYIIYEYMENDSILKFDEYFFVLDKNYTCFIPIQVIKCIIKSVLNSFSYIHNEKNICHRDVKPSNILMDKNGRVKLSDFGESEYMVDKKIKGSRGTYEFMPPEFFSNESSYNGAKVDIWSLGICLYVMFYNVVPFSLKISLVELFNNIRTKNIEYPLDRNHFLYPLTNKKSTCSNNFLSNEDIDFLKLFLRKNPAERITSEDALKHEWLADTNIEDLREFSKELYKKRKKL
L-lactate dehydrogenase (Plasmodium falciparum (isolate CDC / Honduras)), sequence (Q27743 whole entry, looked up): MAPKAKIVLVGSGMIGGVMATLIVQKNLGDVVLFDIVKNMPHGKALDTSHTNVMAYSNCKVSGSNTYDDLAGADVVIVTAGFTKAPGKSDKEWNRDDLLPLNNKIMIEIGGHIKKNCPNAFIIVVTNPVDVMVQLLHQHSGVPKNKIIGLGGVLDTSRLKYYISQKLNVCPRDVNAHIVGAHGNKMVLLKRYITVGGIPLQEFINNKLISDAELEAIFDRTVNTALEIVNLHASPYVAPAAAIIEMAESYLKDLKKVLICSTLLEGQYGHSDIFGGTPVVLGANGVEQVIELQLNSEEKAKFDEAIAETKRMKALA
Plasmodium falciparum protein kinase 6 (PK6, PF3D7_1337100), sequence (Q8IDW1 1-305): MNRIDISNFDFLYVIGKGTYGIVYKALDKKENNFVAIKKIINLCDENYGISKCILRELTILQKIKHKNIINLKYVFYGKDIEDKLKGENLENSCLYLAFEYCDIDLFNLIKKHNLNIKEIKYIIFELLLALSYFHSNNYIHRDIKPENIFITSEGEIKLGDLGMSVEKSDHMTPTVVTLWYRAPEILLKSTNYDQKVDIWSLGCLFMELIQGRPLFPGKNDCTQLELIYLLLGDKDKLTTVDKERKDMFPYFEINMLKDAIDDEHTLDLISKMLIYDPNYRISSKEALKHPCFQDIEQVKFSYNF
Calcium-dependent protein kinase 1 (Plasmodium falciparum (isolate 3D7)), sequence (P62344 whole entry, looked up): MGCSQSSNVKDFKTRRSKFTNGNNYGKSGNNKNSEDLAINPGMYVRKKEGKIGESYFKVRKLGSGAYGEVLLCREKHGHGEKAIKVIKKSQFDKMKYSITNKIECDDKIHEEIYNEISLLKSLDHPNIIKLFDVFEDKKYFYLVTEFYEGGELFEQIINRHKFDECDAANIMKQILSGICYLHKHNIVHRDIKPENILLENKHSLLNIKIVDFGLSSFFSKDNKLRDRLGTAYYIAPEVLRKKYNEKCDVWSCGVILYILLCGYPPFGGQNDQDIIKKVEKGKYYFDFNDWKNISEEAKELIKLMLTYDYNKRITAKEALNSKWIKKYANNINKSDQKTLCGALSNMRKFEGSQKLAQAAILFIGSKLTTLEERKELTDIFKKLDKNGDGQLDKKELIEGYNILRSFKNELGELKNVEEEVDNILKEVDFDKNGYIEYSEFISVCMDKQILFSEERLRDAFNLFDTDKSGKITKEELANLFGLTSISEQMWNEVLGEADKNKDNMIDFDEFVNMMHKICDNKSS

SMILES | growth inhibition [1] | inhibition [2] | inhibition [3] [%] | growth inhibition [4] | outcome [5] | outcome [6] | outcome [7] | outcome [8]
O=C(/C=C/c1ccc(C(F)(F)F)cc1)NCCCCCN1CCN(C(=O)Nc2ccc(Cl)c(Cl)c2)CC1 | -4% | 37% | 5 | 95% (active) | inactive | inactive | inactive | inactive
OC(CNCc1cccc(Oc2ccc(Cl)cc2)c1)c1cc(C(F)(F)F)cc(C(F)(F)F)c1 (stereo not given) | 101% (active) | -4% | 8 | 99% (active) | inactive | inactive | inactive | inactive
NC(N)=Nc1nc(-c2cccc(NC(=O)NCc3cccc4ccccc34)c2)cs1 | 32% | 14% | 5 | 101% (active) | inactive | inactive | inactive | inactive
COc1ccc2c(NN=Cc3ccncc3)cc(C)nc2c1 | 95% (active) | -4% | -4 | 99% (active) | inactive | inactive | inactive | inactive
CN1CCN(c2cccc(NC(=O)c3ccc(-c4ccc(C#N)cc4)cc3)c2)CC1 | 7% | 31% | 2 | 84% (active) | inactive | inactive | inactive | inactive
CN1CCCc2ccc(NC(=O)Nc3ccc(Cl)c(Cl)c3)cc2C1 | 22% | -13% | -2 | 89% (active) | inactive | inactive | inactive | inactive
O=C(Nc1ccc([N+](=O)[O-])cc1Br)c1cc2ccccc2nc1Cl | 68% (active) | -4% | 2 | 97% (active) | inactive | inactive | inactive | inactive
CN(C)CCCOc1ccc(CNCC(C)(C)c2nc(-c3ccc(Cl)c(O)c3)c(-c3ccncc3)[nH]2)cc1 | 58% (active) | 64% (active) | -2 | 102% (active) | inactive | inactive | inactive | inactive
CC(C)(C)c1cc(C(=O)N2CCN(c3nccnc3C#N)CC2)n(Cc2ccccc2)n1 | 93% (active) | -11% | -9 | 100% (active) | inactive | inactive | inactive | inactive
Cc1nc(N)nc(N)c1-c1cc(Cl)c(N)c(Cl)c1 | 2% | 62% (active) | 6 | 94% (active) | inactive | inactive | inactive | inactive
COc1cc(C(F)(F)F)cc2[nH]c(CNCCCNc3nc4ccccc4[nH]3)cc12 | 2% | 59% (active) | 2 | 102% (active) | inactive | inactive | inactive | inactive
CC(C)(C)c1nn(-c2ccccc2)c2[nH]c(=O)c(CNCCc3ccccc3)cc12 | 90% (active) | -7% | 0 | 94% (active) | inactive | inactive | inactive | inactive
OC1(C(F)(F)F)CC(c2ccccc2)=NN1c1nncc(-c2ccccc2)n1 (stereo not given) | 3% | -3% | -5 | 99% (active) | inactive | inactive | inactive | inactive
N#CC(NC(=O)C=Cc1ccccc1)c1ccccc1 (stereo not given) | 3% | 3% | -8 | 95% (active) | inactive | inactive | inactive | inactive
Cc1ccc(C(=O)NC2CCN(CCNC(=O)Nc3cc(C)nc4ccccc34)CC2)cc1 | 76% (active) | -12% | -8 | 98% (active) | inactive | inactive | inactive | inactive
CC(=O)NCC(=O)NC1=NC(C)(C)N(OCc2ccc3ccccc3c2)C(N)=N1 | 97% (active) | 66% (active) | -1 | 95% (active) | inactive | inactive | inactive | inactive
COC(=O)c1ccc(OCC(C)NCC(O)c2cccc(C(F)(F)F)c2)cc1 (stereo not given) | 81% (active) | 6% | -2 | 94% (active) | inactive | inactive | inactive | inactive
CC(C)CNCc1cccc(-c2cccc(CNC3CCN(Cc4ccccc4)CC3)c2)c1 | 99% (active) | 32% | -2 | 102% (active) | inactive | inactive | inactive | inactive
O=[N+]([O-])c1cc(/C=N/Nc2nc3ccccc3[nH]2)ccc1O | 14% | -7% | -5 | 98% (active) | inactive | inactive | inactive | inactive
Cc1[nH]c(C)c(-c2ccc(-c3cccc(Cl)c3)nc2)c(=O)c1Br | 96% (active) | 10% | 3 | 96% (active) | inactive | inactive | inactive | inactive

SMILES | growth inhibition [1] | inhibition [2] | inhibition [3] [%] | growth inhibition [4] | outcome [5] | outcome [6] | outcome [7] | outcome [8]
Cc1cc2[nH]c(-c3ccc(C(=O)NCCCN4CCN(c5cccc(Cl)c5)CC4)cc3)nc2cc1Cl | 73% (active) | 1% | 6 | 98% (active) | inactive | inactive | inactive | inactive
CC(C)CNCc1cccc(-c2cccc(CNc3ccc4ncccc4c3)c2)c1 | 28% | 23% | 6 | 92% (active) | inactive | inactive | inactive | inactive
CC(CN(C)C)C(=O)Nc1cccc(-c2ccc(-c3nc4ccc(C(F)(F)F)cc4[nH]3)cc2)c1 (stereo not given) | 97% (active) | 26% | -2 | 99% (active) | inactive | inactive | inactive | inactive
COc1ccc(COc2c(OC)cc(Cc3cnc(N)nc3N)cc2OC)cc1 | 23% | 5% | 1 | 90% (active) | inactive | inactive | inactive | inactive
Cc1ccc(Cn2ncc(N3C[C@@H](C)N[C@@H](C)C3)c(Cl)c2=O)cc1NC(=O)Nc1ccc(-c2ccccc2)cc1 | 29% | 51% (active) | -2 | 100% (active) | inactive | inactive | inactive | inactive
O=C(Nc1ccc(Cl)c(Cl)c1)N1CCC(CNCc2cccc([N+](=O)[O-])c2)CC1 | 6% | 13% | 2 | 98% (active) | inactive | inactive | inactive | inactive
CCCOc1ccc2ccccc2c1CNCCCCCCNCc1c(OCCC)ccc2ccccc12 | 90% (active) | 100% (active) | 0 | 94% (active) | inactive | inactive | inactive | inactive
O=C(NC1CCN(Cc2ccccc2)CC1)c1ccc(-c2nc3cc(Cl)c(F)cc3[nH]2)cc1 | 100% (active) | 13% | 3 | 100% (active) | inactive | inactive | inactive | inactive
Cc1ccc(O)cc1C[C@@H]1C(=O)CC[C@@]2(C)[C@H]1CC[C@]2(C)O | -6% | 4% | 1 | 96% (active) | inactive | inactive | inactive | inactive
N#Cc1cccc(NC(=O)Nc2cccc(OC3CCN(Cc4ccccc4)CC3)c2)c1 | 48% | 5% | 1 | 100% (active) | inactive | inactive | inactive | inactive
O=C(Nc1ccc(SC(F)(F)F)cc1)Nc1ccc(Cl)c(Cl)c1 | 99% (active) | 15% | 4 | 98% (active) | inactive | inactive | inactive | inactive
COC(=O)c1cc(C(O)CNC(C)CCc2cccc(F)c2)ccc1O (stereo not given) | 77% (active) | 38% | -2 | 94% (active) | inactive | inactive | inactive | inactive
N#Cc1ccc(-c2ccc(C(=O)NCCCCN3CCC(c4cc(Br)c5c(c4O)CCCC5)CC3)cc2)cc1 | 50% (active) | 93% (active) | 7 | 101% (active) | inactive | inactive | inactive | inactive
O=C1C([N+](=O)[O-])=C(O)c2cccc(F)c21 | 13% | 9% | 0 | 95% (active) | inactive | inactive | inactive | inactive
CN(C)CCNC(=O)c1ccc(-c2ccc3c(Nc4ccccc4)c(C(N)=O)cnc3c2)cc1 | 68% (active) | 9% | 6 | 99% (active) | inactive | inactive | inactive | inactive
O=C(CCn1c2ccccc2c2ccccc21)NN=Cc1ccco1 | -3% | 6% | -3 | 96% (active) | inactive | inactive | inactive | inactive
CCN(CC)CCN(Cc1ccc(-c2ccc(C(F)(F)F)cc2)cc1)C(=O)Cn1nc(-c2ccc(C(F)(F)F)cc2)ccc1=O | 83% (active) | 44% | -2 | 100% (active) | inactive | inactive | inactive | inactive
COc1ccccc1CNC(=O)c1cc(C2CC2)nc2c1cnn2C(C)C | 92% (active) | 47% | 5 | 94% (active) | inactive | inactive | inactive | inactive
O=C(Nc1ccc(-c2ccc(-c3nc4ccccc4[nH]3)cc2)cc1)Nc1ccc(Cl)c(Cl)c1 | 100% (active) | 68% (active) | 4 | 102% (active) | inactive | inactive | inactive | inactive
O=C(NCc1ccc(C(F)(F)F)cc1)c1cccc(-c2nnc(-c3cccc(-c4cncnc4)c3)o2)c1 | 79% (active) | 13% | -2 | 96% (active) | inactive | inactive | inactive | inactive
